Inconclusive results are not listed. A call without a number means that no potency is given here. Activity calls are given as the source filed them. Calls follow the shape of the dose curve; as a rule, active = well fitted curve in the direction sought with a large enough effect in the signal ratio, with a control signal flat (not every such curve was filed as active); inconclusive = small, poorly fitted or top-dose-only effect, or a change in a side signal; inactive = no such curve, though single readings can be large or run the other way; the % refers to the signal ratio.
Assay: qHTS Assay for Identification of Small Molecule Inducers of Hypoxia Response (AID 2120)
Conditions: hypoxia response reporter cells, beta-lactamase ratio readout; series mostly up to 104 µM
From the text: NIH Chemical Genomics Center [NCGC]
NIH Molecular Libraries Screening Centers Network [MLSCN]
National Institutes of Environmental Health Sciences [NIEHS]
National Toxicology Program [NTP]
Hypoxia-inducible factor-1 (HIF-1) is the major hypoxia-regulated transcription factor that controls cellular responses to low oxygen concentration. HIF-1 is composed of two subunits: hypoxia responsive HIF-1a and constitutively expressed HIF-1b, which is also known as aryl hydrocarbon receptor nuclear translocator. During hypoxic conditions, HIF-1a heterodimerizes with HIF-1b and translocates into the nucleus where the HIF-1 complex binds to the hypoxia-response element (HRE) and activates expression of target genes such as VEGF (vascular endothelial growth factor). The HIF-1 pathway is essential to normal growth and development, and is involved in the pathophysiology of cancer, inflammation, and ischemia.
Using a beta-lactamase reporter-gene under control of the hypoxia response element, a cell-based assay [CellSensor(TM) HRE-bla ME-180 developed by Invitrogen Corp.] was used to measure hypoxia-induced signaling. Library compounds were measured for their ability to induce the reporter gene activity. Compounds were screened in a titration series in 1536-well format. The inducers were identified based on the AC50 values derived from the screening data.
NCGC Assay Protocol Summary
2500 cells/5uL in Opti-MEM medium containing 0.5% dialyzed FBS, 0.1 mM NEAA, 1 mM sodium pyruvate and 10 mM HEPES was dispensed into 1536-well plates and cells were cultured at 37 degrees Celsius for 4-5 hours and then 23 nL of compounds or DMSO were delivered to each well using a pin tool. The plates were incubated at 37 degrees Celsius for 17 hours. 1 uL of CCF4-dye mixture was added to each well. After incubated at room temperature for 2.5 hours the plates were measured on an EnVision plate reader at Excitation 405nm, Emission1=460nm and Emission 2=530nm. The %Activity was determined from the ratio of 460nm/530nm.
Potency is read from the fitted curve at half-maximal effect.

**Q.** Which Potency does the source give for ClC(Cl)Cl here?
**A.** inactive

**Q.** For [O-][N+](=Nc1ccccc1)c1ccccc1, which Potency is on record?
**A.** inactive

**Q.** Which Potency does the source give for OB(O)O here?
**A.** inactive

**Q.** For CCCCC, which Potency is on record?
**A.** inactive

**Q.** With CC(C)(C)CC(C)(C)c1ccc(OCCO)cc1 as the compound, how does the Potency read?
**A.** inactive

**Q.** With OCC(O)CO as the compound, how does the Potency read?
**A.** inactive

**Q.** Which Potency does the source give for CO/N=C(/C(=O)N[C@@H]1C(=O)N2C(C(=O)O)=C(COC(N)=O)CS[C@H]12)c1ccco1 here?
**A.** inactive

**Q.** Which Potency does the source give for Cc1ncc[nH]1 here?
**A.** inactive

**Q.** Which Potency does the source give for Nc1nccs1 here?
**A.** inactive

**Q.** For CCOC(C)OCC, which Potency is on record?
**A.** inactive

**Q.** With CO as the compound, how does the Potency read?
**A.** inactive

**Q.** With O.O.O.O.O.O.O.O=S(=O)([O-])[O-].[Co+2] as the compound, how does the Potency read?
**A.** 31.6 µM (active)

**Q.** Which Potency does the source give for OC[C@H]1O[C@@H]2O[C@H]3[C@H](O)[C@@H](O)[C@@H](O[C@H]4[C@H](O)[C@@H](O)[C@@H](O[C@H]5[C@H](O)[C@@H](O)[C@@H](O[C@H]6[C@H](O)[C@@H](O)[C@@H](O[C@H]7[C@H](O)[C@@H](O)[C@@H](O[C@H]1[C@H](O)[C@H]2O)O[C@@H]7CO)O[C@@H]6CO)O[C@@H]5CO)O[C@@H]4CO)O[C@@H]3CO here?
**A.** inactive

**Q.** For CC1=CCC2CC1C2(C)C (stereo unspecified), which Potency is on record?
**A.** inactive

**Q.** With CC/C=C\C/C=C\C/C=C\CCCCCCCC(=O)O as the compound, how does the Potency read?
**A.** inactive

**Q.** For O=P(O)(O)O, which Potency is on record?
**A.** inactive

**Q.** For CCCCO, which Potency is on record?
**A.** inactive

**Q.** With NC(N)=O as the compound, how does the Potency read?
**A.** inactive

**Q.** Which Potency does the source give for Oc1cccc(O)c1O here?
**A.** inactive

**Q.** Which Potency does the source give for CC[C@H]1OC(=O)[C@H](C)[C@@H](O[C@H]2C[C@@](C)(OC)[C@@H](O)[C@H](C)O2)[C@H](C)[C@@H](O[C@@H]2O[C@H](C)C[C@H](N(C)C)[C@H]2O)[C@](C)(O)C[C@@H](C)CN(C)[C@H](C)[C@@H](O)[C@]1(C)O here?
**A.** inactive

**Q.** For CC1=CC(=O)NS(=O)(=O)O1, which Potency is on record?
**A.** inactive

**Q.** With C[C@H](CCC(=O)O)[C@H]1CC[C@H]2[C@@H]3[C@H](O)C[C@@H]4C[C@H](O)CC[C@]4(C)[C@H]3C[C@H](O)[C@]12C as the compound, how does the Potency read?
**A.** inactive

**Q.** Which Potency does the source give for Nc1ncnc2c1ncn2[C@H]1CC[C@@H](CO)O1 here?
**A.** inactive

**Q.** Which Potency does the source give for Cc1ccc(S(=O)(=O)O)cc1C here?
**A.** inactive

**Q.** With O=c1n(CC2CO2)c(=O)n(CC2CO2)c(=O)n1CC1CO1 (stereo unspecified) as the compound, how does the Potency read?
**A.** inactive

**Q.** For CC(C)O, which Potency is on record?
**A.** inactive

**Q.** For c1ccc2ccccc2c1, which Potency is on record?
**A.** inactive

**Q.** For NCCN, which Potency is on record?
**A.** inactive

**Q.** Which Potency does the source give for C/C=C/C=C/C(=O)O here?
**A.** inactive

**Q.** For OCc1ccccc1, which Potency is on record?
**A.** inactive

**Q.** For OCl, which Potency is on record?
**A.** inactive

— PubChem BioAssay (NCATS)
